PubChem BioAssay (NCI)
The panel holds about 83,000 compounds, 20% with a hit somewhere; the sample as a whole holds those more often.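 Single-concentration screen, 48 h exposure, 96-well plates. Endpoint: percent growth. Below 10 = active.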 A number with no mark means an inactive call. The source made the active and inactive calls.

Experiments:
Assay in all cases: NCI-60 one-dose screen, 48 h (100 = growth as untreated, 0 = no growth, -100 = all killed)
SK-MEL-2 melanoma = details: 10 µM unless noted
SN12C renal = details: 10 µM unless noted
UO-31 renal = details: 10 µM unless noted
TK-10 renal = details: 10 µM unless noted
ACHN renal = details: 10 µM unless noted
CAKI-1 renal = details: 10 µM unless noted
A498 renal = details: 10 µM unless noted
CCRF-CEM leukemia = details: 10 µM unless noted
MOLT-4 leukemia = details: 10 µM unless noted
SR leukemia = details: 10 µM unless noted
RPMI-8226 leukemia = details: 10 µM unless noted
OVCAR-5 ovarian = details: 10 µM unless noted
OVCAR-4 ovarian = details: 10 µM unless noted
SK-OV-3 ovarian = details: 10 µM unless noted
IGROV1 ovarian = details: 10 µM unless noted
OVCAR-3 ovarian = details: 10 µM unless noted
HS 578T breast = details: 10 µM
OVCAR-8 ovarian = details: 10 µM unless noted
NCI/ADR-RES ovarian = details: 10 µM unless noted

SMILES | growth (SK-MEL-2 melanoma) | growth (SN12C renal) | growth (UO-31 renal) | growth (TK-10 renal) | growth (ACHN renal) | growth (CAKI-1 renal) | growth (A498 renal) | growth (CCRF-CEM leukemia) | growth (MOLT-4 leukemia) | growth (SR leukemia) | growth (RPMI-8226 leukemia) | growth (OVCAR-5 ovarian) | growth (OVCAR-4 ovarian) | growth (SK-OV-3 ovarian) | growth (IGROV1 ovarian) | growth (OVCAR-3 ovarian) | growth (HS 578T breast) | growth (OVCAR-8 ovarian) | growth (NCI/ADR-RES ovarian) [%]
CCOC(=O)c1ccc(NC(=O)NC2=NCCS2)cc1 | 76.6% | 45.4% | 36.5% | 97.5% | 78.9% | 35.3% | -7.64% (active) | 7.22% (active) | 19.7% | 17.6% | 13.9% | 96.5% | 70.6% | 11.5% | 21.5% | -53.7% (active) | 42.7% |  | 
Cc1cc(C#Cc2ccccc2)ccc1-n1c(/C=C/c2ccc(F)cc2)nc2ccccc2c1=O | 71% | 73% | 36.2% | 94.4% | 78.6% | 55.2% | 94.1% | 74.3% | 44.7% | 64.8% | 25.6% |  | 57.6% | 89.9% | 95.2% |  | 93.3% | 90.6% | 83.3
CCCN(CCC)CC(O)COc1ccccc1C(=O)Nc1ccccc1 (configuration not stated) | 58% | 81.6% | 78.1% | 111% | 77.2% | 57.5% | 53.9% | 71.2% |  | 28.7% | 71.4% | 115% | 85% | 67.4% | 113% | 50.3% | 80.9% | 84.3% | 
CSCCC1NC(=O)C(C(C)=Nc2ccccc2)=C1O (configuration not stated) | 129% | 101% | 93.4% | 133% | 113% | 89.3% | 102% | 106% | 119% |  | 115% | 120% | 100% | 101% | 103% | 117% | 105% | 111% | 104
Clc1cn2cc(-c3ccc(Cl)c(Cl)c3Cl)nc2s1 | 101% | 101% | 79.2% | 165% | 101% | 88.1% | 110% | 107% | 85.5% | 75.5% | 108% | 87.8% | 100% | 103% | 55.7% | 101% | 104% |  | 110
CC(C)CC(NC(=O)C(CCCN=C(N)N)NC(=O)OCc1ccccc1)C(=O)NC(CNC(=O)/C=C/c1ccccc1)C(C)C (configuration not stated) | 113% | 99.6% | 93% | 107% | 91.9% | 90% | 103% |  | 97.5% | 98.3% | 96% | 89.3% | 95.8% | 117% | 88.3% | 105% |  | 106% | 
CC1=NC(c2ccc(Cl)cc2)C2=C(N1)/C(=C/c1ccc(Cl)cc1)CCC2 (configuration not stated) | 98.4% | 102% | 78.5% | 129% | 102% | 94.7% | 102% | 78.8% | 74.6% |  | -1.96% (active) |  | 83.6% | 109% | 98.8% | 104% | 97.9% | 79% | 98
COc1cc2nccc(Oc3ccc(NC(=O)C4(C(=O)Nc5c(F)cc(F)cc5F)CC4)cc3)c2cc1Oc1ccc(N)cn1 | 81.5% | 30.6% | 45.3% | 84.5% | 50.9% | 65.6% | -6.52% (active) | 70.9% |  | 58.5% | 50.1% | 70% | 28.4% | 81.3% | 28.1% | 75.3% | 25.8% | 69.7% | 82.3
CCN(CC)CCCC(C)N/C(c1cccc(OC)c1)=c1\c(=O)[nH]n(-c2c3ccccc3nc3ccccc23)c(=O)\c1=C(/NC(C)CCCN(CC)CC)c1cccc(OC)c1 (configuration not stated) | -75.2% (active) | 5.78% (active) | -48.5% (active) | -23% (active) | -61.8% (active) | 1.65% (active) | -85.9% (active) |  | -22.7% (active) | 0.449% (active) | -37.3% (active) | 1.41% (active) | -48.1% (active) | -10.1% (active) | -6.96% (active) | -36.6% (active) |  | -7.7% (active) | 
COc1ccc(-c2nc3ccc(Cc4ccc5nc(-c6ccc(OC)cc6)[nH]c5c4)cc3[nH]2)cc1 | 41.2% | 42.4% | 89.3% | 75.1% | 85.4% | 56.3% | 102% | 13.4% | 43.7% | 38.8% | 18.5% | 91.2% | 11.4% | 97.3% | -16.9% (active) | -21.9% (active) | 73.1% |  | 
O=[N+]([O-])c1cccc([I+]c2ccccc2)c1 | 76.1% | 52.4% | 43.6% | 67.5% | 63.3% | 46% | 40.5% | 15.8% | 12.6% | 16.6% | 27.9% | 96.1% | 58.4% | 54.9% | 31.5% | 58.7% | 49.6% | 35% | 77.5
Cc1cc(C)cc(CCCCCCCCCCCCCCCCCC(=O)O)c1 | 150% | 106% | 89% | 116% | 98.9% | 100% | 106% |  | 98.3% | 107% | 99.4% | 103% | 105% | 105% | 108% | 102% |  | 103% | 
N#CC1=C(N)Oc2nc[nH]c(=O)c2C1c1cccs1 (configuration not stated) | 113% | 105% | 97.1% | 105% | 101% | 94.9% | 107% | 95% |  | 92% | 100% | 100% | 90.9% | 105% | 111% | 108% | 112% | 98.3% | 113
CCN(CC)Cc1cc(Nc2nc(NC3CCC(N(C)C)CC3)c3ccccc3n2)ccc1OC (configuration not stated) | 116% | 71.5% | 73.3% | 105% | 90.8% | 102% | 119% | 66.1% | 48.2% | 49.6% | 0.511% (active) | 92.3% | 52.1% | 107% | 82.4% | 92.4% | 73.4% | 63.8% | 98.1
O=C(NCC(c1ccsc1)N1CCCCCC1)c1ccc(C(F)(F)F)cc1 (configuration not stated) | 94.3% | 96.8% | 88.1% | 94.5% | 103% | 85% | 89.4% | 96.2% |  | 85.8% | 88.8% | 106% | 94.6% | 109% | 96.8% | 103% | 102% | 102% | 
COc1ccc(-c2cnc3ccnn3c2-c2cc(OC)c(OC)c(OC)c2)cc1 | 36.9% | 42% | 48.3% | 59.6% | 47.3% | 46.5% | -5.57% (active) | 16.3% | 46.7% |  | 23.9% | 66.1% | 75.4% | 32% | 62.3% | -37.9% (active) | 16.7% | 47% | 27.4
COc1ccc2nc(C)cc(Nc3ccccc3O)c2c1 | 67.7% | -22.9% (active) | -56.1% (active) | 21.2% | -38.9% (active) | -0.0846% (active) | 89.8% | 50.7% | 87.7% | -32.8% (active) | 25% | 108% | -76.1% (active) | -41.5% (active) | 44.9% | -35.5% (active) | -3.7% (active) | 32.6% | 46.9
